Laboratory results from article PMC4336329 (PLoS ONE, 2015).
About 14,000 (4.5%) of roughly 310,000 compounds showed an effect of 50% or more. Effects have a minus sign here. This excerpt belongs to a sample that is enriched for strong results.

target: human ether-à-go-go-related gene (hERG) potassium channel (human, UniProt Q12809); assay: primary screen, population patch clamp on CHO cells stably expressing hERG; higher = less effect of the substance
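Also: peak tail current of the secondary pulse compared with the same well before compound.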

human ether-à-go-go-related gene (hERG) potassium channel, sequence (Q12809 whole entry, looked up): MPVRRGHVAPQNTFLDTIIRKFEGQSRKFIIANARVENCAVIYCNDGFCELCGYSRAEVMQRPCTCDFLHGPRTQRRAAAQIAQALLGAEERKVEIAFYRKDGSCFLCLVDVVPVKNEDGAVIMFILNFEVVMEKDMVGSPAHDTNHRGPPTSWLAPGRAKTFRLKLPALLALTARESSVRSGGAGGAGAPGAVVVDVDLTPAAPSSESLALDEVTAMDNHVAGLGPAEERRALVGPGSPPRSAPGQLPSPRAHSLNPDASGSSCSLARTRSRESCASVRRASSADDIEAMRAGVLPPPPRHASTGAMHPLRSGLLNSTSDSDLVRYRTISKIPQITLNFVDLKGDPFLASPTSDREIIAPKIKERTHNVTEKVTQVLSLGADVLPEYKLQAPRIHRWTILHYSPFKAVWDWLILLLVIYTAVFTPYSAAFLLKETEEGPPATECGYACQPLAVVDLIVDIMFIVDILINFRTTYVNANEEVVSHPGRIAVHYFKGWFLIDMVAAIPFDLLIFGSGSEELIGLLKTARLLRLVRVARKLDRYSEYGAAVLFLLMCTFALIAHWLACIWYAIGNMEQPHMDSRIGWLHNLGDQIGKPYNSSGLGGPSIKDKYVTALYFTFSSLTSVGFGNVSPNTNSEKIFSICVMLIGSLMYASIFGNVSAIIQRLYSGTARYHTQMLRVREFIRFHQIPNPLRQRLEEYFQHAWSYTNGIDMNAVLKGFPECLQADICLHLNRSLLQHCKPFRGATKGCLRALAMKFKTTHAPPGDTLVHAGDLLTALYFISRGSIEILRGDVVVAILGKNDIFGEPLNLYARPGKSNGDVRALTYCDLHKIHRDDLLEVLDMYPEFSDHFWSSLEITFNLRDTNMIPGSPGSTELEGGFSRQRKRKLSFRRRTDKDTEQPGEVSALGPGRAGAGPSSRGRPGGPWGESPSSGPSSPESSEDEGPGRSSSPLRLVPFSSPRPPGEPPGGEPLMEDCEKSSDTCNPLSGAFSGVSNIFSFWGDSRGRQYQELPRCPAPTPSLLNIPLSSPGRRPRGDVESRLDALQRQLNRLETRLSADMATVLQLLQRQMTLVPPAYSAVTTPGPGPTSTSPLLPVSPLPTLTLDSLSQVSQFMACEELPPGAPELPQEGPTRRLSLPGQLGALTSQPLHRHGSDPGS

**Q.** `COC(=O)CC(NC(=S)NC(=O)c1ccccc1)c1ccc(Br)cc1` (stereo not shown) was tested. Which “hERG current change (%, negative = inhibition) at 10uM” value did it give?
**A.** The value was 6.8%.

**Q.** For `COc1ccc(-c2cc(-c3ccc(O)cc3)nc(N)c2C#N)cc1`, which “hERG current change (%, negative = inhibition) at 10uM” value is on record?
**A.** Its value is 3.91%.

**Q.** `Cc1ccc(C(=O)N[C@@H](C)CN2C3=NC[C@H](Cc4ccccc4)N3C[C@H]2Cc2ccc(O)cc2)cc1Br` was tested. Which “hERG current change (%, negative = inhibition) at 10uM” value did it give?
**A.** Its value is -82.5%.

**Q.** With `COc1ccccc1C(=O)N1CCN(C2CCN(Cc3ccccc3)CC2)CC1` as the molecule, how does the “hERG current change (%, negative = inhibition) at 10uM” value read?
**A.** Its value is -23.2%.

**Q.** `O=S(=O)(c1cccc2nsnc12)N1CCc2ccccc2C1` was tested. Which “hERG current change (%, negative = inhibition) at 10uM” value did it give?
**A.** Its value is -34.8%.

**Q.** `CCc1nnc(NS(=O)(=O)c2ccc(N=Cc3c(C)[nH]n(-c4ccc(Cl)cc4)c3=O)cc2)s1` was tested. Which “hERG current change (%, negative = inhibition) at 10uM” value did it give?
**A.** Its value is 17.7%.

**Q.** For `O=C(O)CSCC(=O)Nc1cccc(C(F)(F)F)c1`, which “hERG current change (%, negative = inhibition) at 10uM” value is on record?
**A.** Its value is -6.67%.

**Q.** For `O=C(O)c1ccccc1SCC(=O)N1CCCCC1`, which “hERG current change (%, negative = inhibition) at 10uM” value is on record?
**A.** Its value is 15.2%.

**Q.** `COc1ccccc1N1CCN(C(=O)c2cc(-c3ccc(F)cc3)on2)CC1` was tested. Which “hERG current change (%, negative = inhibition) at 10uM” value did it give?
**A.** The value was 19.1%.

**Q.** How did the “hERG current change (%, negative = inhibition) at 10uM” value turn out when `COc1ccc(N(CC(O)Cn2nnc3ccccc32)S(=O)(=O)c2ccc(C)cc2)cc1` (stereo not shown) was run?
**A.** The value was -64.6%.

**Q.** For `COc1ccc(C(CNC(=O)c2ccc(Cl)s2)N2CCOCC2)cc1` (stereo not shown), which “hERG current change (%, negative = inhibition) at 10uM” value is on record?
**A.** The value was -18.2%.

**Q.** Which “hERG current change (%, negative = inhibition) at 10uM” value does the source give for `Cc1ccc(C)c(NS(=O)(=O)c2cc3c4c(c2)CC(=O)N4CCC3)c1` here?
**A.** Its value is 4.86%.

**Q.** With `CCOC(=O)C1CCCN(Cc2cn[nH]c2-c2ccc(F)cc2F)C1` (stereo not shown) as the molecule, how does the “hERG current change (%, negative = inhibition) at 10uM” value read?
**A.** The value was -2.03%.

**Q.** For `COC(=O)C(CCCCNC(=O)c1ccc([N+](=O)[O-])cc1)NC(=O)c1ccc([N+](=O)[O-])cc1` (stereo not shown), which “hERG current change (%, negative = inhibition) at 10uM” value is on record?
**A.** The value was -76.3%.

**Q.** For `CCC1(C)Cc2c(sc3nc(SC)n(Cc4ccccc4)c(=O)c23)CO1` (stereo not shown), which “hERG current change (%, negative = inhibition) at 10uM” value is on record?
**A.** Its value is 6.63%.

**Q.** How did the “hERG current change (%, negative = inhibition) at 10uM” value turn out when `COc1ccc(-c2nn(C)c(=O)c3ccccc23)cc1NC(=O)Cn1nc(C)c2ccccc2c1=O` was run?
**A.** Its value is -57.5%.

**Q.** How did the “hERG current change (%, negative = inhibition) at 10uM” value turn out when `COc1ccc2c(c1)[nH]c1c(=O)n(CCCn3ccnc3)cnc12` was run?
**A.** The value was -35.1%.

**Q.** `Cc1cc2c(c(=O)n1CCCn1ccnc1)C(c1ccco1)C(C#N)=C(N)O2` (stereo not shown) was tested. Which “hERG current change (%, negative = inhibition) at 10uM” value did it give?
**A.** Its value is -3.23%.

**Q.** Which “hERG current change (%, negative = inhibition) at 10uM” value does the source give for `O=C(CC1N=C2c3ccccc3N=C(SCc3ccccc3Cl)N2C1=O)NCc1ccco1` (stereo not shown) here?
**A.** Its value is -47%.

**Q.** Which “hERG current change (%, negative = inhibition) at 10uM” value does the source give for `CN1CCN(C(=O)c2ccc3c(c2)NC(=O)/C(=C/c2ccccc2)S3)CC1` here?
**A.** The value was -16%.

**Q.** For `O=C1c2ccccc2C(=O)N1CCCCSc1nnnn1-c1ccccc1`, which “hERG current change (%, negative = inhibition) at 10uM” value is on record?
**A.** Its value is -51.7%.

**Q.** Which “hERG current change (%, negative = inhibition) at 10uM” value does the source give for `C=CCn1c(CCNC(=O)c2cccs2)nnc1SCC(=O)c1ccc(Br)cc1` here?
**A.** Its value is -67.1%.

**Q.** Which “hERG current change (%, negative = inhibition) at 10uM” value does the source give for `Cc1ccc(NC(=O)c2cccc3c2-c2ccccc2C3=O)cc1C` here?
**A.** The value was -9.58%.

**Q.** Which “hERG current change (%, negative = inhibition) at 10uM” value does the source give for `Cc1cccc(CN2CCCC(C(=O)N3CCc4ccccc4C3)C2)c1.O=C(O)C(=O)O` (stereo not shown) here?
**A.** The value was -51.3%.

**Q.** `COc1ccccc1N1CCN(C(=O)c2ccc([N+](=O)[O-])s2)CC1` was tested. Which “hERG current change (%, negative = inhibition) at 10uM” value did it give?
**A.** Its value is -54.5%.

**Q.** Which “hERG current change (%, negative = inhibition) at 10uM” value does the source give for `Cc1nnc(SCC(=O)Nc2ccc3c(c2)OCCO3)s1` here?
**A.** Its value is 16.9%.

**Q.** `COc1ccc(-c2nnc(CSc3nc4ccccc4c(=O)n3CC3CCCO3)o2)cc1OC` (stereo not shown) was tested. Which “hERG current change (%, negative = inhibition) at 10uM” value did it give?
**A.** The value was -49%.

**Q.** For `O=C(COC(=O)C1CC2C=CC1C2)Nc1cccc(S(=O)(=O)N2CCCCCC2)c1` (stereo not shown), which “hERG current change (%, negative = inhibition) at 10uM” value is on record?
**A.** Its value is -23.2%.

**Q.** For `CC(=O)Nc1ccc(NC(=O)CSc2nccn2Cc2ccc(Cl)cc2)cc1`, which “hERG current change (%, negative = inhibition) at 10uM” value is on record?
**A.** Its value is -9.56%.

**Q.** `CCOCCCn1c(=NC(=O)c2cccs2)c(C#N)cc2c(=O)n3cccc(C)c3nc21` was tested. Which “hERG current change (%, negative = inhibition) at 10uM” value did it give?
**A.** Its value is -74.1%.

**Q.** Which “hERG current change (%, negative = inhibition) at 10uM” value does the source give for `O=C1NC(=O)N(c2ccccc2)C(=O)/C1=C\c1ccc2c3c(cccc13)CC2` here?
**A.** Its value is -20.4%.

**Q.** Which “hERG current change (%, negative = inhibition) at 10uM” value does the source give for `Cc1ccc(C2=NN(CCC(=O)NCc3ccc4c(c3)OCO4)C(=O)CC2)cc1` here?
**A.** Its value is -69.7%.

**Q.** Which “hERG current change (%, negative = inhibition) at 10uM” value does the source give for `COc1cc2c(cc1OC)CN(c1ccc([N+](=O)[O-])cc1Cl)CC2` here?
**A.** The value was -41%.

**Q.** `CN1CCN(C(=O)CSc2ccc(Cl)cc2)CC1` was tested. Which “hERG current change (%, negative = inhibition) at 10uM” value did it give?
**A.** Its value is 6.35%.

**Q.** How did the “hERG current change (%, negative = inhibition) at 10uM” value turn out when `COc1ccc(C/C(C)=N/NC(=O)c2cc(C)oc2C)cc1` was run?
**A.** Its value is 4.56%.

**Q.** How did the “hERG current change (%, negative = inhibition) at 10uM” value turn out when `Cc1ccn2c(C(=O)N/N=C\c3ccccc3[N+](=O)[O-])c(C)nc2c1` was run?
**A.** Its value is -27.2%.

**Q.** `C=CCN1C(=O)NC(=O)C(CCc2ccncc2)(CCc2ccncc2)C1=O` was tested. Which “hERG current change (%, negative = inhibition) at 10uM” value did it give?
**A.** Its value is -41.8%.

**Q.** Which “hERG current change (%, negative = inhibition) at 10uM” value does the source give for `C[C@H](NC(=O)c1nc[nH]c1C(=O)N[C@@H](Cc1ccccc1)C(=O)OCc1ccccc1)C(=O)OCc1ccccc1` here?
**A.** The value was 8.42%.

**Q.** For `CN(Cc1ccc(F)cc1)C(=O)c1cccc(S(=O)(=O)N2CCN(c3ccccc3)CC2)c1`, which “hERG current change (%, negative = inhibition) at 10uM” value is on record?
**A.** The value was -19.9%.

**Q.** With `O=C1N(CC(=O)N2CCc3ccccc32)CCN1Cc1ccccc1Cl` as the molecule, how does the “hERG current change (%, negative = inhibition) at 10uM” value read?
**A.** The value was -12.1%.

**Q.** How did the “hERG current change (%, negative = inhibition) at 10uM” value turn out when `O=C(c1ccc(OC2CCN(CCc3ccccc3)CC2)cc1)N1CCCC(O)C1` (stereo not shown) was run?
**A.** The value was -2.05%.

**Q.** How did the “hERG current change (%, negative = inhibition) at 10uM” value turn out when `Cc1ccccc1OCC(=O)OCC(=O)NCc1cccs1` was run?
**A.** The value was 1.72%.

**Q.** How did the “hERG current change (%, negative = inhibition) at 10uM” value turn out when `COC(=O)c1cc(-c2ccccc2)n(CCN)c1C.Cl` was run?
**A.** The value was -3.56%.
